FAS TE block: FAS thioesterase domain inhibitors, primary screen, biochemical, fluorescence intensity, uHTS | Fatty acid synthase (Homo sapiens), P49327 | recombinant FAS-TE, OMFH fluorogenic substrate, fluorescence endpoint | inhibition, % at 15 µM | 0.67% of 360,000 active;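 active means compounds whose normalised, plate-corrected inhibition of enzyme fluorescence in the single-dose primary screen is 50% or more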;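 further: 0% = DMSO with enzyme and 100% = substrate without enzyme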
p-CIP stab down: p/CIP-EGFP fusion destabilizers, primary screen, fluorescence, F442A cells. 16 h. AID 1984, 2009. Q05BA5. decrease of EGFP signal, % at 10 µM. 0.01% of 290,000 active;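 active means EGFP signal decrease of at least 30% at 10 µM or well 3 SD below plate mean, unless failing retest; inactive means the rest, including hits failing retest or dose response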
NR3A LBD binder: binders of NR3A ligand-binding domain, primary screen, biophysical, differential scanning fluorimetry, uHTS. Glutamate receptor ionotropic, NMDA 3A (GRIN3A) ligand-binding domain. NR3A LBD differential scanning fluorimetry, Tm shift; 0% = protein alone, 100% = glycine-bound protein. Tm shift relative to glycine control, % at 25 µM. 2.5% of 340,000 active. AID 1259313, 2017;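 active means melting temperature shift of at least 10% of the positive control shift, at one fixed dose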
MPTP inh: mitochondrial permeability transition pore inhibitors, primary screen, biochemical, isolated mouse mitochondria, absorbance | Ca2+ swelling absorbance, 30 min | inhibition, % at 10 µM | 1.4% of 360,000 active | AID 602449, 2012;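 active means inhibition of 50% or more, scaled per plate between neutral and stimulator controls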;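 further: 0% = DMSO wells given calcium and 100% = 1 mM EGTA wells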
beta cell repl: inducers of MIN6 beta-cell proliferation, primary screen, ATP luminescence, uHTS; MIN6 cells proliferation, ATPlite luminescence, 48 h; cells starved in 0.2% serum; 100% = growth in 10% serum; proliferation, % at 10 µM; 0.29% of 330,000 active; AID 2380, 2010;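 active means compounds whose signal lies at least 3.5 SD above the mean of all wells on their plate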;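 further: 0% = DMSO-treated cells in low-serum medium and 100% = 10% serum control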
Active calls of the source: *. The list is not random: actives were taken first. Their share in the collection is about 4.1%.

Results for COc1ccc(Cl)cc1C(=O)Nc1ccc2c(c1)OCO2 ?
FAS TE block: 8; p-CIP stab down: 8; NR3A LBD binder: 28*; MPTP inh: 4; beta cell repl: -1

How did CCOC(=O)c1cccc(NC(=O)Nc2ccc(OCC)cc2)c1 do in these assays?
FAS TE block: 2; p-CIP stab down: -11; NR3A LBD binder: 20*; MPTP inh: 12; beta cell repl: -3

Results for COc1ccc([N+](=O)[O-])cc1NC(=O)c1ccc(C)o1 ?
FAS TE block: 12; p-CIP stab down: -3; NR3A LBD binder: 0; MPTP inh: 1; beta cell repl: 0

How did Cc1cc(C)c(/C=N/NC(=O)c2nnn(-c3nonc3N)c2COc2ccc(F)cc2)c(C)c1 do in these assays?
FAS TE block: 34; p-CIP stab down: 1; NR3A LBD binder: 26*; MPTP inh: 3; beta cell repl: -3

How did COc1ccccc1NS(=O)(=O)c1cc(NC(=O)Nc2ccc(Cl)cc2Cl)ccc1N1CCCCC1 do in these assays?
FAS TE block: 29; p-CIP stab down: -5; NR3A LBD binder: 12*; MPTP inh: 43; beta cell repl: -3

How did Cc1sc2ncnc(N/N=C/c3ccc(O)cc3)c2c1C do in these assays?
FAS TE block: -1; p-CIP stab down: 4; NR3A LBD binder: 35*; MPTP inh: 3; beta cell repl: -1

Results for C#CCOCCOCCOCCNc1nc(N2CCN(C(=O)CCCCCCCCCCNC(=O)Cn3cc(CCCCCN)nn3)CC2)nc(N2CCN(C(=O)CCCCCCCCCCNC(=O)Cn3cc(C[C@@H](C)O)nn3)CC2)n1 ?
FAS TE block: -26; NR3A LBD binder: 30*; MPTP inh: -6; beta cell repl: -7

How did CCCS(=O)(=O)NC(=O)C1(C)CCN(C(=O)c2ccc(C(F)(F)F)cc2)C1 (stereo not given) do in these assays?
FAS TE block: -5; MPTP inh: 0

How did CCOc1ccc(N=C2SC(C(=O)Nc3ccccc3C#N)C(N)=C2C(=O)Nc2ccc(Cl)cc2)cc1 (stereo not given) do in these assays?
FAS TE block: 35; p-CIP stab down: 2; NR3A LBD binder: 27*; MPTP inh: 23; beta cell repl: -4

How did N#Cc1ccccc1Sc1ccccc1C(=O)OCC(=O)NC12CC3CC(CC(C3)C1)C2 do in these assays?
FAS TE block: 27; p-CIP stab down: -3; NR3A LBD binder: 2; MPTP inh: 0; beta cell repl: -6

What do the screens show for `Cc1occc1C(=O)Nc1ccc2ccccc2c1`?
FAS TE block: 5; p-CIP stab down: 12; NR3A LBD binder: 24*; MPTP inh: -4; beta cell repl: -2

Results for CCOc1ccc(C(=O)NNC(=O)CN2C(=O)NC3(CCCC3)C2=O)cc1 ?
FAS TE block: -6; NR3A LBD binder: 1; MPTP inh: 1; beta cell repl: 3

How did OC(Cc1ccccc1)c1ncc(-c2ccc3ccccc3c2)[nH]1 (stereo not given) do in these assays?
FAS TE block: 8; MPTP inh: 3

How did CCCCNC(=O)C(NC(=O)c1ccc2ccccc2c1)C(=O)c1ccccc1 (stereo not given) do in these assays?
MPTP inh: 2

What do the screens show for `Cc1cc(NC(=O)/C=C/c2ccccc2Cl)n(-c2nc3ccccc3[nH]2)n1`?
FAS TE block: 6; p-CIP stab down: -6; NR3A LBD binder: 16*; MPTP inh: 5; beta cell repl: -5

How did CC(=O)c1ccc(-n2c(SCC(=O)c3c[nH]c4ccccc34)nc3ccccc3c2=O)cc1 do in these assays?
FAS TE block: 23; p-CIP stab down: -16; NR3A LBD binder: 16*; MPTP inh: 5; beta cell repl: 0

What do the screens show for `O=C1c2ccccc2C(=O)C12OC2c1ccc(Cl)cc1` (stereo not given)?
p-CIP stab down: -12; beta cell repl: -3

What do the screens show for `COc1ccc(S(=O)(=O)N2CCCC(c3cc(C(=O)NCc4cccnc4)no3)C2)cc1` (stereo not given)?
FAS TE block: 0; MPTP inh: 1

What do the screens show for `O=C(O)CSc1ncnc2sc(-c3ccccc3)cc12`?
FAS TE block: -6; p-CIP stab down: 7; NR3A LBD binder: -1; MPTP inh: 0; beta cell repl: 3

What do the screens show for `CCCS(=O)(=O)NC(=O)C1(C)CCN(C(=O)c2ccc(F)c(C)c2)C1` (stereo not given)?
FAS TE block: -8; MPTP inh: 0

Results for COC(=O)c1cccc(NC(=O)/C=C/c2ccc3c(c2)OCO3)c1 ?
FAS TE block: 12; p-CIP stab down: -8; NR3A LBD binder: 16*; MPTP inh: 0; beta cell repl: -2

How did CC(C)c1ccc(NS(=O)(=O)c2ccc(-n3cccn3)cc2)cc1 do in these assays?
FAS TE block: 26; p-CIP stab down: -13; NR3A LBD binder: 2; MPTP inh: 1; beta cell repl: -3

What do the screens show for `Cn1nc(C(=O)NNC(=O)c2ccccc2Br)c2ccccc2c1=O`?
FAS TE block: -5; NR3A LBD binder: 0; MPTP inh: -1; beta cell repl: -1

What do the screens show for `CC1(C(=O)NS(=O)(=O)c2ccc(F)cc2F)CCN1C(=O)Cc1cccc2ccccc12` (stereo not given)?
FAS TE block: -6; MPTP inh: 0

Results for Cc1cccc(C)c1NC(=O)C1=C(O)c2sccc2N(C)S1(=O)=O ?
FAS TE block: -6; p-CIP stab down: -3; NR3A LBD binder: 0; MPTP inh: -1; beta cell repl: -1

Results for O=C(Nc1cc(S(=O)(=O)N2CCOCC2)ccc1N1CCOCC1)c1cccc(S(=O)(=O)N2CCCCC2)c1 ?
FAS TE block: 32; p-CIP stab down: 0; NR3A LBD binder: 0; MPTP inh: 0; beta cell repl: -4

How did Oc1nc(Nc2cccc(Cl)c2)sc1/C=C1\C=Nc2ccccc21 do in these assays?
FAS TE block: 13; p-CIP stab down: 0; NR3A LBD binder: 37*; MPTP inh: 33; beta cell repl: 0

What do the screens show for `O=C(NC1CCCCC1)C(c1ccncc1)n1c(=O)c(-c2cc3ccccc3[nH]2)nc2ccccc21` (stereo not given)?
MPTP inh: 2

What do the screens show for `CC1(C(=O)NS(=O)(=O)c2ccccc2OC(F)(F)F)CCN1C(=O)Cc1ccccc1` (stereo not given)?
FAS TE block: -10; MPTP inh: 0

Results for CC(C)CNC(=O)c1ccc(-c2ccc(F)c(F)c2)c2ccoc12 ?
FAS TE block: 18; MPTP inh: 0

What do the screens show for `COc1ccc2[nH]c(=O)c(CN(C)C(=O)c3ccncc3)cc2c1`?
FAS TE block: -7; p-CIP stab down: -2; NR3A LBD binder: 2; MPTP inh: 3; beta cell repl: 0
